Screening data as filed in PubChem BioAssay.
RMI-FANCM inh: inhibitors of human RMI core complex binding to FANCM MM2; Fluorescence polarization, RMI core complex with F-MM2 peptide; stronger effect = lower value; FP signal (polarization) at 33 µM; 0.58% of 70,000 active; AID 1159607; in the data active = FP signal below about 40
An asterisk follows results filed as active. The entries come from a sample that favours hits as a whole.

SMILES	RMI-FANCM inh
CCOc1ccc(-c2noc(CS(=O)(=O)c3ccc(C)cc3)n2)cc1	86
O=C(O)c1ccccc1Sc1ccc([N+](=O)[O-])cc1C(=O)O	53
COc1ccccc1CNC(=O)Nc1c[nH]c2ccccc12	62
COc1ccc(NC(=O)Cc2c(C)nc(SC(C)c3ccccc3)[nH]c2=O)c(OC)c1 (stereo unspecified)	60
O=C(Oc1c(Br)cc(Cl)c2cccnc12)N1CCOCC1	57
O=S1(=O)CC(Cl)C(N=C(Cl)C(Cl)(Cl)Cl)C1 (stereo unspecified)	62
CCOC(=O)C1=C(N)CC(C(=O)OCC)=C(N)C1	16*
CN(C)c1ccc(C2=CC(C3CC3)=C(C#N)C(=C(C#N)C#N)N2)cc1	31*
O=C(CSc1ccc(NC(=O)C2CC2)nn1)Nc1nc2ccccc2s1	114
CN1CCCN(C(c2ccccc2)c2ccc(Cl)cc2)CC1 (stereo unspecified)	-4*
O=C(Nc1ccc(S(=O)(=O)Nc2ncccn2)cc1)c1cnc2n(c1=O)CCS2	20*
O=C(O)c1cc(O)c2c(c1)[C@@H]([C@H]1c3cc(C(=O)O)cc(O)c3C(=O)c3c(O[C@H]4O[C@H](CO)[C@@H](O)[C@H](O)[C@H]4O)cccc31)c1cccc(O[C@H]3O[C@H](CO)[C@@H](O)[C@H](O)[C@H]3O)c1C2=O	22*
CC(C)(C)C(=O)Nc1sc2c(c1C#N)CCCC2	58
COc1ccc(Cc2nnc(SCC(=O)Nc3ccc(Cl)c(Cl)c3)n2N)cc1	52
COc1ccc(-c2csc(NC(=O)c3ccnn3C)n2)cc1C	67
CC(=O)N1CCc2ccc(NC(=O)c3c(-c4ccccc4Cl)noc3C)cc21	66
CCOc1ccccc1N1C(=O)CNC1=S	55
O=C(c1ccc(F)cc1)c1sc(Nc2cccnc2)nc1-c1ccccc1	54
CCOC(=O)c1cccc(NC(=O)CSc2nc3c(-c4ccccc4)c[nH]c3c(=O)n2C2CC2)c1	90
COc1ccc(NC(=O)CSc2ccc(F)cc2)c([N+](=O)[O-])c1	9*
N=c1c2cnn(-c3ccccc3)c2ncn1/N=C\c1ccc([N+](=O)[O-])cc1	39*
CCCCNC(=O)Cc1ccc(-n2c(=O)c3ccccc3n(Cc3cccc(F)c3)c2=O)cc1	70
CN(c1ccc([N+](=O)[O-])cc1[N+](=O)[O-])C1CCS(=O)(=O)C1 (stereo unspecified)	61
COc1cc(C)c(Cl)cc1S(=O)(=O)Nc1ccccc1C(=O)O	60
CCOC(=O)c1c(-c2ccco2)csc1NC(=O)CSc1ncnc2sc3c(c12)CCC3	107
SMILES	RMI-FANCM inh
CCOC(=O)/C(C#N)=C\c1ccc(N2CCN(CCN3C(=O)c4cccc5cccc(c45)C3=O)CC2)cc1	76
COC(=O)c1c(C)[nH]c(C(=O)CN2CCCCCC2)c1C	6*
O=C(Nc1ccc2c(c1)N(C(=O)c1ccccc1)CCC2)Oc1ccccc1	71
CSc1nnc(Sc2ncc([N+](=O)[O-])s2)s1	2*
CSc1nc2ccc(NC(=O)C(=S)NC(=O)c3ccc(F)cc3)cc2s1	57
Oc1c(Cl)cc(Cl)cc1/C=N\NC(=S)Nc1cc(C(F)(F)F)cc(C(F)(F)F)c1	79
CC(C)(C)c1nnc2n(c1=O)N=C(c1ccc(F)cc1)CS2	62
CC1(C)COc2ccc(NC(=O)c3cccc(Br)c3)cc2NC1=O	66
CCC(=O)NCCOc1ccc2nnc(-c3ccccc3)n2n1	68
O=C(COc1ccc(F)cc1)NCCn1ncc2c(=O)n(Cc3ccc([N+](=O)[O-])cc3)cnc21	65
CC(=O)NNC(=O)C1=NNC(=O)C1	57
CCOc1ccc(OCCNS(=O)(=O)c2ccc3c(c2)CCCC3)cc1	77
COc1ccccc1CCNC(=O)C1(c2cccs2)CCCC1	68
Cn1c(-c2c(N)n(Cc3ccco3)c3nc4ccccc4nc23)nc2ccccc21	30
Cc1cc(NC(=O)CCN2C(=O)/C(=C3\SC(=S)N(CCC(=O)Nc4cc(C)on4)C3=O)SC2=S)no1	21*
COc1ccc(OC)c(S(=O)(=O)Nc2cc3c4c(c2)CCC(=O)N4CCC3)c1	52
COc1ccccc1C(=O)NCC(c1ccc(N(C)C)cc1)N1CCN(C)CC1 (stereo unspecified)	62
N#Cc1c(SCC(=O)Nc2ccccc2)nc2c(c1-c1ccc(OCc3ccccc3)cc1)CCCC2	57
COC(=O)c1sc2ccccc2c1NC(=O)c1cc(Cl)sc1Cl	30*
COc1ccc(NC(=O)CC2SC(=N)NC2=O)c([N+](=O)[O-])c1 (stereo unspecified)	64
CCOC(=O)c1ccc(-c2ccc(/C=C3\SC(=O)NC3=S)o2)cc1	-42
N[C@H](CO)C(=O)O	49
O=C(C1CCN(S(=O)(=O)c2cccs2)CC1)N(Cc1ccccn1)c1nc2c(F)cc(F)cc2s1	53
CO[C@H]1/C=C/O[C@@]2(C)Oc3c(C)c(O)c4c(O)c(c(C=NN5CCN(C6CCCC6)CC5)c(O)c4c3C2=O)NC(=O)/C(C)=C\C=C\[C@H](C)[C@H](O)[C@@H](C)[C@@H](O)[C@@H](C)[C@H](OC(C)=O)[C@@H]1C	65
O=C(NCc1nnnn1-c1cccc(F)c1)c1cc2ccccc2o1	56
SMILES	RMI-FANCM inh
Cc1coc(C)c1C(=O)O	57
C=C(C)CC1C(=O)N(C(=O)c2c(Cl)cccc2Cl)N=C1C (stereo unspecified)	53
COC(=O)c1sccc1N/N=C(\C#N)C(=O)c1ccc(Cl)cc1	58
CCCN1CCCc2cc(CCNS(=O)(=O)c3ccc(Br)cc3)ccc21	139
CCN1CCCc2cc(CCNC(=O)NC(C)(C)C)ccc21	65
CCOc1ccc(C2C(C(=C(C#N)C#N)C3CC3)C3c4ccccc4C=CN3C2C(=O)c2ccccc2)c(OCC)c1 (stereo unspecified)	56
Cc1ccc(-n2c(C)nc3ccc(NC(=O)CNC(=O)c4ccccc4)cc3c2=O)cc1	61
O=C(Nc1cccc(Cl)c1)N1CCN(c2ccc(-c3ccc4c(c3)OCO4)nn2)CC1	73
Cc1cc(=O)[nH]c(-n2nc(C)cc2NC(=O)/C=C/c2ccc3c(c2)OCO3)n1	54
O=C(/C=C/c1ccco1)c1c(-c2ccccc2)c2cc(Br)ccc2[nH]c1=O	54
Cc1ccc(C(C)C)c(OCC(=O)N=Nc2c(O)[nH]c3ccc([N+](=O)[O-])cc23)c1	11*
